In general, AC50 refers to the concentration giving half of the maximal activity seen.

Outcome and AC50 data for 26 compounds are collected here from PubChem BioAssay (EPA / NIEHS).

The target of experiment [1] is Sodium channel protein type 1 subunit alpha (Rattus norvegicus) (UniProt P04774). The experiment can be described thus: NVS_IC_rNaCh_site2: NovaScreen (NVS) Ion Channel Assay for rat Sodium Channel, Site 2 (NaCh) (AID 2283322).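 Note: hit means loss of radioligand binding signal relative to DMSO so AC50 marks displacement.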 In short, it runs like this: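 Initial duplicate single-point testing at 25 uM, followed by concentration-response runs for actives. Binding of radioligand to rat forebrain membranes quantified after 1 h via filter-based radiodetection.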

Experiment [2] addresses human Serotonin, 5-Hydroxytryptamine Receptor 3 (5HT3), HTR3A (gene 3359) (UniProt P46098). The experiment can be described thus: NVS_LGIC_h5HT3: NovaScreen (NVS) Ligand-Gated Ion Channel Assay for human Serotonin, 5-Hydroxytryptamine Receptor 3 (5HT3) (AID 2283325). In short, it runs like this:
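Initially tested at 25 uM in duplicate, then up to 50 uM in concentration-response for actives, compounds competed with a radioligand for HEK293-derived human 5-HT3 receptor. Bound counts were measured by filtration and scintillation at 1 h; loss of signal versus DMSO.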

Experiment [3] has as its target rat Thyrotropin Releasing Hormone Receptor (TRH), Trhr (gene 25570) (UniProt Q01717). The experiment can be described thus: NVS_GPCR_rTRH: NovaScreen (NVS) G Protein-Coupled Receptor Assay for rat Thyrotropin Releasing Hormone Receptor (TRH) (AID 2283329).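 Note: hit means lower bound tracer signal versus DMSO baseline.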 In short, it runs like this:
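Cell-free radioligand binding on rat forebrain membranes; bound tracer measured by filter-based scintillation counting 4 hours after dosing. Loss of signal versus DMSO baseline indicates displacement; primary screen at 25 uM in duplicate, actives then run in concentration series.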

Experiment [4] addresses rat Opioid Receptor, Non-selective Binding, Oprm1 (gene 25601) (UniProt P33535). The experiment can be described thus: NVS_GPCR_rOpiate_NonSelective: NovaScreen (NVS) G Protein-Coupled Receptor Assay for rat Opioid Receptor, Non-selective Binding (AID 2283318). In short, it runs like this: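 Filter-based radioligand displacement using rat forebrain membrane preparations, measured 1.5 h post-dosing. Single-concentration duplicate screen at 25 uM, follow-up in concentration series; activity taken as signal loss relative to DMSO.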

Experiment [5] deals with NCBI gene 24521. The experiment can be described thus: NVS_IC_rKATPCh: NovaScreen (NVS) Ion Channel Assay for rat Potassium Channel, ATP-Sensitive (KATPCh) (AID 2283319). In short, it runs like this:
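Primary duplicate screen at 25 uM, then singleton concentration series to 50 uM maximum, in a rat cortex membrane radioligand displacement assay. Binding measured by filtration and scintillation 2 h post-dose; DMSO baseline.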

In experiment [6] the target is rat Gamma-Aminobutyric Acid Type A Receptor, Non-Selective (GABAR-NonSelective), Gabra1 (gene 29705) (UniProt P62813). The experiment is described as follows: NVS_LGIC_rGABAR_NonSelective: NovaScreen (NVS) Ligand-Gated Ion Channel Assay for rat Gamma-Aminobutyric Acid Type A Receptor, Non-Selective (GABAR-NonSelective) (AID 2283326). In short, it runs like this: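 Compounds were first screened in duplicate at 25 uM, with actives run as singleton concentration series (max 50 uM). Binding of a radioligand to rat whole-brain GABA-A preparation was measured by filtration and scintillation counting after 1 h, DMSO baseline.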

The target of experiment [7] is rat Neonicotinoid receptor (NNR), Chrna7 (gene 25302) (UniProt Q05941). The experiment is described as follows: NVS_LGIC_rNNR_BungSens: NovaScreen (NVS) Ligand-Gated Ion Channel Assay for rat Neonicotinoid receptor (NNR) (AID 2283315). In short, it runs like this: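 Rat cortical membrane preparation incubated 2.5 h with tritiated or iodinated radioligand and test chemical. Bound radioactivity was filtered and counted by scintillation, and displacement was analysed against DMSO.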

For experiment [8], the target named is rat Vasopressin 1 Receptor (V1), Avpr1a (gene 25107) (UniProt P30560). The experiment is described as follows: NVS_GPCR_rV1: NovaScreen (NVS) G Protein-Coupled Receptor Assay for rat Vasopressin 1 Receptor (V1) (AID 2283316). In short, it runs like this:
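Concentration-response up to 50 uM for chemicals passing a threshold such as 30% inhibition in an initial duplicate 25 uM screen. Displacement of radioligand from rat liver membranes measured after 1.5 h by filtration and scintillation.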

A short description of experiment [9]: NVS_IC_rCaDHPRCh_L: NovaScreen (NVS) Ion Channel Assay for rat Calcium Channel, Type L, Dihydropyridine Site (CaDHPRCh_L) (AID 2283320). Here is the method: NVS_IC_rCaDHPRCh_L is a biochemical, single-readout assay that uses extracted gene-proteins from Rat cortical membranes in a tissue-based cell-free assay. Measurements were taken 1 hour after chemical dosing in a 48-well plate.NVS_IC_rCaDHPRCh_L is one of one assay component(s) measured or calculated from the NVS_IC_rCaDHPRCh_L assay. It is designed to make measurements of radioligand binding, a form of binding reporter, as detected with scintillation counting signals by Filter-based radiodetection technology.Data from the assay component NVS_IC_rCaDHPRCh_L was analyzed into 1 assay endpoint. This assay endpoint, NVS_IC_rCaDHPRCh_L, was analyzed in the positive analysis fitting direction relative to DMSO as the negative control and baseline of activity. Using a type of binding reporter, loss-of-signal activity can be used to understand changes in the binding as they relate to the gene Cacna1a. Furthermore, this assay endpoint can be referred to as a primary readout, because the performed assay has only produced 1 assay endpoint. To generalize the intended target to other relatable targets, this assay endpoint is annotated to the ion channel intended target family, where the subfamily is calcium channel. […]

In experiment [10] the target is rat Somatostatin Receptor (SST), Sstr1 (gene 25033) (UniProt P28646). The experiment can be described thus: NVS_GPCR_rSST: NovaScreen (NVS) G Protein-Coupled Receptor Assay for rat Somatostatin Receptor (SST) (AID 2283314). In short, it runs like this:
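Single-concentration duplicate screen (25 uM), then concentration-response up to 50 uM for chemicals passing a threshold such as 30% inhibition. Membranes came from rat forebrain. Binding was measured 1 h post-dose by filter radiodetection and scintillation, relative to DMSO.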

Several values for one entry are separate records, joined by “and”; a condition that tells them apart may be missing. Identical values can stand only once. Inconclusive results are not listed. Activity calls are given as the source filed them. Rule for the calls: active = hit-call score of the fitted dose curve at least 0.9, where 1 is the maximum; inconclusive = response in the unintended direction; inactive = score below 0.9.

Sequence of rat Thyrotropin Releasing Hormone Receptor (TRH), Trhr (gene 25570) (Q01717 whole entry, looked up): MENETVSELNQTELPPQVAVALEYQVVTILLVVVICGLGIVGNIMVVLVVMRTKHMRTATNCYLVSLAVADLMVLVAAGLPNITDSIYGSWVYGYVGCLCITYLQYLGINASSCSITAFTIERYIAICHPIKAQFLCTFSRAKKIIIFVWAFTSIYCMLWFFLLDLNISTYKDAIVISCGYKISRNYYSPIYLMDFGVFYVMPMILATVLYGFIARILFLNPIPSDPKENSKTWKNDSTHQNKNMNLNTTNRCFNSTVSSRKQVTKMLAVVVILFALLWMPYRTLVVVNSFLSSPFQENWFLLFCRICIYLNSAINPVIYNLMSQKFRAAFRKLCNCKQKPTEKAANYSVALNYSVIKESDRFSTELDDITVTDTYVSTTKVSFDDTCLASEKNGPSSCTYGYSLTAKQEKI
Sequence of rat Opioid Receptor, Non-selective Binding, Oprm1 (gene 25601) (P33535 whole entry, looked up): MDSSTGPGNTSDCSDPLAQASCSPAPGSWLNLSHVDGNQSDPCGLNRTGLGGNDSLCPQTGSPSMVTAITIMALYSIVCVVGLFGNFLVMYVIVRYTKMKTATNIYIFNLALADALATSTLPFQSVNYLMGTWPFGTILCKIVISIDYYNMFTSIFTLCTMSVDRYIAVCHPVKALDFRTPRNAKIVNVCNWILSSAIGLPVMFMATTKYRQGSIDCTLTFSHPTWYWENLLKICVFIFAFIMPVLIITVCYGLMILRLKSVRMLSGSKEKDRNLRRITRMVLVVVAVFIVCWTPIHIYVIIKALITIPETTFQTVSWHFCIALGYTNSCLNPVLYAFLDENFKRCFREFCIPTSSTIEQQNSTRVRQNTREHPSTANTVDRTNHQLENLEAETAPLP
Sequence of rat Gamma-Aminobutyric Acid Type A Receptor, Non-Selective (GABAR-NonSelective), Gabra1 (gene 29705) (P62813 whole entry, looked up): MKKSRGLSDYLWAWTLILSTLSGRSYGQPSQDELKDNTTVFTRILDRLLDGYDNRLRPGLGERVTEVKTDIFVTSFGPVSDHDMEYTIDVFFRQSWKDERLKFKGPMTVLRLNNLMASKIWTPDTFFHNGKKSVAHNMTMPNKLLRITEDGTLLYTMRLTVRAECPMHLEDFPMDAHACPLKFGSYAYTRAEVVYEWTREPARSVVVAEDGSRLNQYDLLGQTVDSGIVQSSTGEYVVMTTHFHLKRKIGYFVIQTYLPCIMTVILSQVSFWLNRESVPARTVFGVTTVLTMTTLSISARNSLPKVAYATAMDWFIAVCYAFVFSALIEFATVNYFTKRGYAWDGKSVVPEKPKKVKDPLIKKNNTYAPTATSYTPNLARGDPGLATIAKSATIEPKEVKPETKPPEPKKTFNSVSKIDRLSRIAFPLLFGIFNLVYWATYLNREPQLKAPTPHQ
Sequence of rat Neonicotinoid receptor (NNR), Chrna7 (gene 25302) (Q05941 whole entry, looked up): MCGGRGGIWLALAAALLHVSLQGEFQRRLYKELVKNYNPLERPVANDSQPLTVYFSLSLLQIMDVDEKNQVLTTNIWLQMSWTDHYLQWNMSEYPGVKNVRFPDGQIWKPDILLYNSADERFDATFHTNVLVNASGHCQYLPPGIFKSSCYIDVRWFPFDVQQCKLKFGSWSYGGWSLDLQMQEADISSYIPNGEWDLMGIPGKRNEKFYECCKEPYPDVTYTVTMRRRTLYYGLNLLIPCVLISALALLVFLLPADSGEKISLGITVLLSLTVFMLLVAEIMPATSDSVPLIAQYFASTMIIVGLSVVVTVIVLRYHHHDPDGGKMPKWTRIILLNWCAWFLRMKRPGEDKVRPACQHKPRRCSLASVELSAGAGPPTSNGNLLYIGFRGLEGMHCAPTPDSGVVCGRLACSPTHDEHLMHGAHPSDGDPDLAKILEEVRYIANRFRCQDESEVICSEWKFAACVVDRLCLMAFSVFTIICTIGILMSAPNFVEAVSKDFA
Sequence of rat Vasopressin 1 Receptor (V1), Avpr1a (gene 25107) (P30560 whole entry, looked up): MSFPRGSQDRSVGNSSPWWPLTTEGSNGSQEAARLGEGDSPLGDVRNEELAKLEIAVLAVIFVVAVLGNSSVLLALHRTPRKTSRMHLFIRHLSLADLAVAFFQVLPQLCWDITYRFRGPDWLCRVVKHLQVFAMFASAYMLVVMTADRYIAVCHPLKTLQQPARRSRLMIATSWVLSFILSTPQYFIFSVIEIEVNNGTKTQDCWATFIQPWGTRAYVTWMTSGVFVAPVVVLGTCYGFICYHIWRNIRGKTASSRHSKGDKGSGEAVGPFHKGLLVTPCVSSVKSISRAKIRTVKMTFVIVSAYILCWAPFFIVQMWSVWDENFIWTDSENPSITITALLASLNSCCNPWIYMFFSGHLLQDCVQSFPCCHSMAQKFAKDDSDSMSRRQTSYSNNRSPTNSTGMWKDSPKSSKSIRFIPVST
Sequence of human Serotonin, 5-Hydroxytryptamine Receptor 3 (5HT3), HTR3A (gene 3359) (P46098 whole entry, looked up): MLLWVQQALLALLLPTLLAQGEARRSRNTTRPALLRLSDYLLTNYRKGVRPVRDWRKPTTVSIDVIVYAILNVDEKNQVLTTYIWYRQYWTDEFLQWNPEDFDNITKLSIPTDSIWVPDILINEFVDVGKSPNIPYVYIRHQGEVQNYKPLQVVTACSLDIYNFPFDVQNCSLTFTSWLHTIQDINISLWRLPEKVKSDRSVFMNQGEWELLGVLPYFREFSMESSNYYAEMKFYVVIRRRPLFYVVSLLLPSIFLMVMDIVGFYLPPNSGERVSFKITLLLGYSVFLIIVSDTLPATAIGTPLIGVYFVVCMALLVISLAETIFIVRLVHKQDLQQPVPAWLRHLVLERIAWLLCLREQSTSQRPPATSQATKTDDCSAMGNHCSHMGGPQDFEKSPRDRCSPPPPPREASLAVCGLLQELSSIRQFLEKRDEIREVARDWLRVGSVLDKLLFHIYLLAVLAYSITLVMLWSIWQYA
Sequence of rat Somatostatin Receptor (SST), Sstr1 (gene 25033) (P28646 whole entry, looked up): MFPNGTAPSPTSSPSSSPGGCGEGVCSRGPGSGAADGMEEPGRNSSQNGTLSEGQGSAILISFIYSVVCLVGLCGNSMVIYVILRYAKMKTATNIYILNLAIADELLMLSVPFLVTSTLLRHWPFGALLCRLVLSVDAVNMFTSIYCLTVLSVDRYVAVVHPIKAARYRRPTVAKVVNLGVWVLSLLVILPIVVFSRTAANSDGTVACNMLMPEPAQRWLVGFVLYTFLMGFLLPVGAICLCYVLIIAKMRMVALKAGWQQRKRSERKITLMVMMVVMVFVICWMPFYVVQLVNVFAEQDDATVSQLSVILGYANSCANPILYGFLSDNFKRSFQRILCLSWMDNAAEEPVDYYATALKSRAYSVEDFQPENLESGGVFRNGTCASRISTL

On to `C=CC(=O)OCCN(CC)CC`, for which the call in experiment [1] was inactive.

Turning to `CCCCC(CC)C(=O)O` (stereo unspecified), in experiment [2], the call was inactive. Turning to `NCCN`, in [3], the compound was classed as inactive. On to `CCc1cccc(CC)c1N(COC)C(=O)CS(=O)(=O)O`, for which the call in experiment [1] was inactive.

On to `CCCCCCCCCCCCCCCCCC[N+](C)(C)Cc1ccccc1`, for which the compound was classed as inactive in experiment [1]. Turning to `CCc1ccccc1O`, the outcome in experiment [3] was inactive. Regarding `Clc1ccc(Nc2nnc(Cc3ccncc3)c3ccccc23)cc1`, the half-maximal activity concentration (AC50) in experiment [1] is 2.08 µM (active). On to `N=C(N)c1ccc(OCCCCCOc2ccc(C(=N)N)cc2)cc1`, for which the concentration at half-maximal activity (AC50) in [4] is 5.6 µM (active); in experiment [1], 16.1 µM (active). Also, the compound was called inactive in experiment [5] and in [6]. As to `CC1CNCC(C)O1` (stereo unspecified), the half-maximal activity concentration (AC50) in experiment [7] is 25 µM (active). `CS(=O)(=O)c1ccc([C@@H](CC2CCCC2)C(=O)Nc2cnccn2)cc1Cl`: the outcome in experiment [8] and in experiment [3] was inactive. For the compound `NC(=NCCCCCCN=C(N)/N=C(\N)Nc1ccc(Cl)cc1)/N=C(\N)Nc1ccc(Cl)cc1`, in [7], the concentration at half-maximal activity (AC50) is 38.3 µM (active). Besides, the call in experiment [1] was inactive.

Take `Cc1ccc(C)c(S(=O)(=O)O)c1`: in [3], the half-maximal activity concentration (AC50) is 194 nM (active). For the compound `CN(C)c1ccc(C(=C2C=CC(=[N+](C)C)C=C2)c2ccccc2)cc1`, in experiment [1], the AC50 was 860 nM (active) and 5.04 µM (active). Regarding `O=C(CCCN1CCC(O)(c2ccc(Cl)cc2)CC1)c1ccc(F)cc1`, the AC50 in [9] is 3.15 µM (active); in experiment [1] it was 0.376 µM (active).

Take `CN(C)CCOC(c1ccccc1)c1ccccc1`: the values for the AC50 in experiment [4] and in experiment [1] were 7 µM (active) and 3.25 µM (active), respectively. `CCOC(=O)CN[C@@H](C(=O)N1CC[C@H]1C(=O)NCc1ccc(/C(N)=N/O)cc1)C1CCCCC1`: in [1], the AC50 is 0.00287 µM (active). On to `CCCCc1oc2ccccc2c1C(=O)c1cc(I)c(OCCN(CC)CC)c(I)c1`, for which the values for the half-maximal activity concentration (AC50) in experiment [9] and in experiment [1] were 0.772 µM (active) and 1.67 µM (active), respectively. With `O=C(O)c1cccc(C(=O)O)n1`, in experiment [3], the compound was called inactive.

In the case of `COc1cc([N+](=O)[O-])ccc1N`, in [3], the compound was classed as inactive. Turning to `Cc1cc(C(=C2C=CC(=Nc3ccc(S(=O)(=O)O)cc3)C=C2)c2ccc(Nc3ccc(S(=O)(=O)O)cc3)cc2)cc(S(=O)(=O)O)c1N`, in [3], the compound was classed as inactive. The same measure, in the same setting: under `CCCCCCC(C)(C)C(=O)O` stands “inactive”.

Take `Cc1ccc(S(=O)(=O)O)cc1`: the AC50 in experiment [3] was 167 nM (active). In the case of `CCCCCCCCCCCCOS(=O)(=O)O`, the compound was classed as inactive in experiment [5]. Moreover, in experiment [6], the AC50 was 5.96 µM (active). In the case of `CCCCCc1ccc(O)cc1`, in experiment [1], the AC50 was 1.07 µM (active). In the case of `CCCCc1ccc2ccccc2c1S(=O)(=O)O`, in experiment [3], the outcome was inactive. Take `CN(Cc1cnc2nc(N)nc(N)c2n1)c1ccc(C(=O)N[C@@H](CCC(=O)O)C(=O)O)cc1`: the concentration at half-maximal activity (AC50) in [10] was 3.06 µM (active). Also, the compound was classed as inactive in experiment [1].
